Most compounds without a hit are left out; they make up all but 10% or so of the library.
JMJD2A Tudor = JMJD2A Tudor domain (human) inhibition; AID 504339; AlphaScreen JMJD2A-Tudor / H3K4me3 peptide binding; O75164; Potency, µM (doses to about 114 µM), hits mostly inhibitors; 390,000 tested, 4.4% active; note: nearly all actives have a fitted effect of over 50% in size
HP1b chromo inh = inhibitors of HP1-beta chromodomain binding to methylated histone tails | Potency, µM (top dose mostly 114 µM), usual class: inhibitors | 390,000 tested, 0.56% active | AlphaScreen HP1-beta / biotin-H3K9me3 peptide binding | P83916; note: nearly all actives have a fitted effect of over 70% in size
Target sequence (P83916 whole entry, looked up): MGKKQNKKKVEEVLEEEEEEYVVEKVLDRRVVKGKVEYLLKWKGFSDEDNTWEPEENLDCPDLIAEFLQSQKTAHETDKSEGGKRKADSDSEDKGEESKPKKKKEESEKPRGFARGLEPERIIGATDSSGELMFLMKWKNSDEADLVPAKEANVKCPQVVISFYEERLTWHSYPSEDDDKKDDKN
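AlphaScreen: HP1-beta (50 nM) preformed 30 min with biotin-H3(1-18)K9me3 peptide (50 nM) in PBS pH 7.4, 0.01% Tween-20. Compound added for 30 min at RT, then streptavidin donor/nickel chelate acceptor beads (10 ug/mL) for 30 min.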
BAZ2B block = inhibitors of human BAZ2B bromodomain | 360,000 tested, 4.4% active | AlphaScreen BAZ2B-H3K14Ac peptide displacement | Potency, µM (doses to about 114 µM), most hits filed as inhibitors | Q9UIF8; note: nearly all actives have a fitted effect of over 60% in size
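Protein-peptide AlphaScreen: BAZ2B 50 nM, b-H3K14Ac 50 nM, 1x PBS pH 7.4 + 0.01% Tween-20. Preincubation 30 min RT; cpd 30 min RT (top 110 uM); beads 20 min RT, light-protected.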
G9a block = inhibitors of human histone lysine methyltransferase G9a | Q96KQ7 | G9a H3K9 monomethylation, AlphaScreen, 2 h | Potency, µM (titrated, usually from 102 µM), most hits filed as inhibitors | 350,000 tested, 8.8% active; note: nearly all actives have a fitted effect of over 75% in size
Target sequence (Q96KQ7 913-1193 limits assumed): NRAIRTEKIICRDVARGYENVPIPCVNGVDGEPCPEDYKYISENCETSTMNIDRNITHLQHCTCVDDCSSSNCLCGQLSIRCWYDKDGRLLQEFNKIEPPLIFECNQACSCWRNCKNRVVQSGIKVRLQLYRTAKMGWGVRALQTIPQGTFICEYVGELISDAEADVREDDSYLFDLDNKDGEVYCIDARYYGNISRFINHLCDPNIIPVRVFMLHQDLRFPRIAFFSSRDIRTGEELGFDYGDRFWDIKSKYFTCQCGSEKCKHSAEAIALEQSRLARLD
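AlphaScreen read-out: biotin-H3K9 peptide (500 nM) methylation by 20 nM enzyme with 20 uM SAM, 2 h at room temperature after 15 min compound preincubation; anti-monomethyl H3K9 antibody plus donor/acceptor beads, 10 min dark.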
GLS inhibitor = inhibitors of human glutaminase (GLS); O94925; GLS enzymatic activity, qHTS titration; Potency, µM (top dose mostly 45.5 µM), most hits filed as inhibitors; 410,000 tested, 0.21% active
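Glutamate formation by hKGA was monitored fluorometrically using coupled glutamate oxidase, HRP and Amplex Red. Substrate was added as 1 mM L-glutamine solution; incubation was 30 min at RT after an initial read.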
Hits are given with their value; - = inactive; ? = inconclusive; . = no result given; [ ] = dose if it differs, or a comment. Calls come from the whole dose curve; as a rule, active = well fitted curve in the direction sought with a large enough effect; inconclusive = small, poorly fitted or top-dose-only effect, or another doubt; inactive = no such curve, though single readings can be large; an effect the other way counts as inactive or inconclusive.

SMILES | JMJD2A Tudor | HP1b chromo inh | BAZ2B block | G9a block | GLS inhibitor
COc1ccc(Br)cc1CN1CCC(N2CCCC2)CC1 | ? | ? | 31.6µM | 25.1µM | -
CNc1cc(C(=O)Nc2cccc(OCc3ccccc3)c2)ncn1 | . | . | . | . | -
CC1CCN(S(=O)(=O)c2ccc(NC(=O)CN3CCN(C)CC3)cc2)CC1 | 3.16µM | ? | ? | 11.2µM | -
CCOC(=O)c1nc(N)c(=O)n(-c2ccc(C)cc2)n1 | - | - | - | - | -
COc1ccc(/C=C2/C(=O)ON=C2C)cc1Cl | - | - | - | 15.8µM | ?
CC(=O)Oc1ccc(C(=O)[C@H]2[C@H]3C(=O)N(c4ccc(C)cc4)C(=O)[C@H]3[C@@H]3C=CC=NN32)cc1 | ? | - | - | 3.5µM | -
Cc1cc(/C=C(/C#N)C(=O)O)c(C)n1-c1cccc2ccccc12 | - | - | ? | -[2.33 µM] | -
CCOc1ccc(OCc2ccc(C(=O)N/N=C(\C)c3ccccn3)cc2)cc1 | - | - | ? | - | -
O=C(CCn1cnc(-c2ccccc2)c1-c1ccccc1)N/N=C/c1ccccc1O | 25µM | ? | ? | 45µM | -
COC(=O)/C=C/c1ccc(C(=O)NCC(=O)N[C@@H](CCC(=O)OC)C(=O)N[C@@H](CC(C)C)C(N)=O)cc1 | . | . | . | - | .
O=C(COc1cccc(Cl)c1)N1CCC(c2nc3ccccc3s2)CC1 | - | - | - | - | -
Cn1cc(Br)c(NC(=O)/C=C/C(=O)O)n1 | - | - | - | 0.71µM | -
CSc1nc(-c2ccccc2)nn1C(=O)c1ccccc1 | - | - | - | - | -
Cc1cccc(N2C(=O)/C(=C\c3ccc(C(=O)O)cc3)c3ccccc3C2=O)c1 | - | - | ? | 45µM | -
Cc1ccc2cc(C(c3nnnn3Cc3ccccc3)N3CCc4ccccc43)c(=O)[nH]c2c1C (centres undefined) | - | - | - | 20µM | -
Clc1ccc(C2CC(c3ccco3)n3ncnc3N2)cc1Cl (centres undefined) | - | - | - | 11µM | -
CCC(=O)c1ccccc1OCCN1CCN(CC)CC1 | 14.1µM | ? | 35.5µM | 14.1µM | -
Cc1ccc(-c2noc(C3CCCN(C(=O)c4ccc(Cl)cc4)C3)n2)o1 (centres undefined) | - | - | ? | ? | -
CCOc1cccc(C(=O)Nc2ccc3ccccc3c2)c1 | - | - | - | - | -
CCOC(=O)NNc1ccc2nonc2c1[N+](=O)[O-] | 56µM | ? | 40µM | . | -
CC(C)(C)c1cn(-c2ccc(Cl)cc2)c(=S)[nH]1 | 35µM | - | - | 2µM | -
Cc1ccccc1N1CC(C(=O)Nc2ccc(S(=O)(=O)N3CCCCC3)cc2)CC1=O (centres undefined) | - | - | - | 70.8µM | -
O=C(CCCN1C(=O)/C(=C/c2ccc(F)cc2)SC1=S)Nc1ccc(C(=O)O)cc1 | . | . | . | . | -
O=C(CN1CCCCCCC1)N/N=C/c1ccc([N+](=O)[O-])o1 | 18µM | ? | 50µM | 32µM | -
O=C1CCCC2=C1C(c1ccc3c(c1)OCO3)c1c([nH]n(-c3ccccc3)c1=O)N2 (centres undefined) | - | - | - | 39.8µM | -
SMILES | JMJD2A Tudor | HP1b chromo inh | BAZ2B block | G9a block | GLS inhibitor
OC(c1cc(Cl)cc(Cl)c1)c1ncc(-c2cccc(F)c2)[nH]1 (centres undefined) | . | . | . | . | -
Cc1nnc(NC(=O)CN2C(=O)c3ccccc3S2(=O)=O)s1 | - | - | - | 50µM | -
CN(Cc1ccccc1)C(=O)COC(=O)c1ccc[nH]c1=O | 22µM | - | . | . | -
NC(=O)c1cc([N+](=O)[O-])ccc1N1CCN(Cc2ccccc2)CC1 | - | - | - | . | -
N#C/C(=N\Nc1ccccc1Cl)C(=O)c1ccccc1 | - | - | ? | ? | -
Cc1cc(-c2ccccc2)nc(N/N=C/c2ccccc2)n1 | - | - | - | - | -
c1cncc(-c2nc(-c3ccc4c(c3)OCO4)cs2)c1 | - | - | - | - | -
COc1cc(CN2CCN(c3ccccc3C)CC2)cc([N+](=O)[O-])c1O | 4µM | ? | ? | 79µM | -
COC(=O)c1sccc1S(=O)(=O)N(CC(=O)NCc1ccccc1)c1ccc(C)cc1 | - | - | - | - | -
COc1ccc(N(C)S(=O)(=O)c2cccc(C(=O)N3CCN(c4ccccc4)CC3)c2)cc1 | - | - | - | ? | -
Cc1cc(NC(=O)CSc2cn(C)c3ccccc23)no1 | - | - | - | 25.1µM | -
CC(O)(c1cccnc1)c1nc(-c2ccc(F)c(Cl)c2)cs1 (centres undefined) | . | . | . | . | -
COc1ccc(C(c2c(O)nc(SC)n(C)c2=O)c2c(O)nc(SC)n(C)c2=O)cc1O | - | - | - | 16µM | -
CCN(CC)c1ccc(NC(=O)CCS(=O)(=O)c2cccc3nsnc23)c(C)c1 | 56µM | ? | ? | 40µM | -
CS(=O)(=O)Nc1ccc(C2=NN(S(=O)(=O)c3ccc(F)cc3)C(c3ccco3)C2)cc1 (centres undefined) | - | - | - | 50µM | -
CC(=O)N1CCc2cc(Br)cc(S(=O)(=O)N3CCC(C(=O)Nc4ccc(C(C)C)cc4)CC3)c21 | - | - | - | - | -
Fc1ccc(-c2nc3nc4ccccc4nc3n2Cc2ccco2)cc1 | - | - | - | - | -
C#CCOCCOCCOCCNc1nc(N2CCN(C(=O)[C@H]([C@@H](C)CC)n3cc([C@@H](N)CC(C)C)nn3)CC2)nc(N2CCN(C(=O)[C@H](Cc3cc4ccccc4[nH]3)n3cc([C@@H](N)CC(C)C)nn3)CC2)n1 | . | . | 56µM | ? | .
O=C(Nc1ccc2c(c1)OCO2)c1cc(C2CCCCN2C(=O)CCCc2ccccc2)on1 (centres undefined) | . | . | . | . | -
COc1cc(/C=C/C(=O)Nc2nnc(CC(C)C)s2)cc(OC)c1OC | - | - | - | - | -
Cc1c(C)c2ccc(OCC(=O)NCCCN3CCCC3=O)cc2oc1=O | - | - | - | . | -
Cc1cc(C(=O)O)ccc1-c1ccc(CO)o1 | - | - | - | ? | -
COc1ccc(-c2nn(-c3ccccc3)cc2/C=N/Nc2ccc(Cl)c(C(=O)O)c2)cc1OC | - | - | - | 40µM | -
Cc1ccc(C)c(OCCC(=O)Nc2ccccc2C(=O)NC2CC2)c1 | - | - | . | . | -
S=c1[nH]nc(-c2ccc(Cl)cc2)n1-c1ccc(Cl)cc1 | - | - | ? | 8.91µM | -
SMILES | JMJD2A Tudor | HP1b chromo inh | BAZ2B block | G9a block | GLS inhibitor
C#CCOCCOCCOCCNc1nc(N2CCN(C(=O)C([C@@H](C)CC)n3cc(C(N)CC(C)C)nn3)CC2)nc(N2CCN(C(=O)[C@H](CCC(=O)O)n3cc(C(N)[C@H](C)CC)nn3)CC2)n1 (some centres undefined) | 70.8µM | - | ? | - | -
O=C(Nc1ccc2oc(-c3ccncc3)nc2c1)c1ccc(Br)o1 | - | - | - | 32µM | -
CC1CCCCN1c1ccc(N)cc1C(N)=O (centres undefined) | - | - | - | ? | 2µM
O=C(OCCCOC(=O)c1ccccc1O)c1ccccc1O | . | . | - | - | .
O=C(CNCCc1ccc(F)cc1)Nc1cc(F)ccc1F | 28µM | - | 20µM | ? | -
CCCCNc1nnc(SCC(=O)c2c[nH]c3ccccc23)s1 | - | - | - | 28µM | -
COc1cccc([C@@H]2Oc3ccc(OC)cc3C(=O)[C@H]2O)c1 | - | - | - | 79µM | -

Screening results: PubChem, National Center for Advancing Translational Sciences (NCATS)
